Records with an inconclusive call do not appear. Unmarked numbers belong to inactive results. Active and inactive are the calls of the source. Calls follow the shape of the dose curve; as a rule, active = well fitted inhibition curve with a large enough effect; inconclusive = small, poorly fitted or top-dose-only effect; inactive = flat fitted curve, though single readings scatter.
% is scaled to controls: 0 for no effect and ±100 for the full control effect.

The assay has as its system HaCat. Nature of the assay: Cytotoxic Profiling of Annotated Libraries Using Quantitative High-Throughput Screening (AID 1296008). Also: nearly all actives have a fitted effect of over 60% in size. To be noted: Five cell lines viability, CellTiter-Glo ATP luminescence, 48-72 h; max response: hits give low values. Summed up: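 Compounds were pin-transferred onto cells and incubated 48 or 72 hr at 37 degree Celsius, 95% humidity. CellTiter-Glo was added, plates sat 10 min at room temperature, then ATP-coupled luminescence was imaged as the viability read-out.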
A general note: Cellular ATP, detected with luciferase, serves as a proxy for viable cell number.
For the molecule `O=C(NCCCCN1CCN(c2cccc(Cl)c2Cl)CC1)c1cc2ccccc2s1`, the call was inactive.
In the case of `C/C=C/[C@@H]1C=C[C@@H]2C[C@H](C)CC[C@H]2[C@]1(C)/C(O)=C1/C(=O)[C@@H](CO)N(C)C1=O`, the max response was 3.96%.
With `CNc1nc(NCc2ccc(NS(C)(=O)=O)cc2Cl)cc(-c2ccccn2)n1`, the outcome was inactive.
For `N#CC(CCCN1CCN(/N=C/c2cccnc2)CC1)(c1ccccc1)c1ccccc1`, the max response is -26.9%.
For the molecule `CCc1cc2c(cc1CC)CC(NCC(O)c1ccc(O)c3[nH]c(=O)ccc13)C2` (centres undefined), the max response is 2.19%.
Turning to `CC(=O)OC1C(OC(=O)c2ccccc2)C2C(=C(C)CCC2(C)C)C23CCC(C)(C2)C(=O)CC13` (centres undefined), the max response is -3.85%.
`CCCc1cc(C)n(C)c(=O)c1CN(C)C(=O)c1cc(-c2ccc(N3CCN(C(C)C)CC3)nc2)cc2c1cnn2C(C)C`: the max response was 1.32%.
In the case of `COC(=O)c1cc(Br)cnc1N1CCC(NC2CCCCC2)C(O)C1` (centres undefined), the max response was -7.79%.
On to `Cc1ccc(C2(C(=O)N3CCC(n4nc(-c5ccccc5)oc4=O)CC3)CC2)cc1`, for which the max response was -7.48%.
Turning to `Cc1c(C2=CCN(C(=O)N(C)C(C)C)CC2)nnn1-c1cccnc1F`, the max response was 3%.
With `NC(N)=NC(=O)c1cnn(-c2cccc3ncccc23)c1C1CC1`, the max response was -2.12%.
For the molecule `CC1(C)OC[C@H](NC(=O)Nc2ccc(Br)cc2Br)[C@H](c2ccccc2)O1`, the max response is -5.94%.
Regarding `O=C(Nc1ccccc1)c1ccc(Nc2nnc(-c3ccc(O)cc3)c3ccccc23)cc1`, the max response is -7.55%.
In the case of `CCCc1ccc(OCC(=O)N(Cc2nc(-c3cccnc3)no2)C(C)C)cc1`, the max response is -2.41%.
In the case of `C/C(=C/C=C\C=C\Cc1cnco1)[C@@H](O)C(C)(C)C(N)=O`, the max response was -5.26%.
For the molecule `CCC(C)CNCC(=O)N1CCC2SC=CC2C1COc1cccc(C)c1` (centres undefined), the max response is 3.39%.
On to `CNC(=O)c1cc(Oc2ccc(NC(=O)c3cccc(C(F)(F)F)c3)cc2)ccn1`, for which the max response is -5.26%.
In the case of `CC(F)(F)CN1CCOc2c(nn(-c3ccccc3Cl)c2-c2ccc(Cl)cc2)C1=O`, the max response was -16.2%.
For the molecule `COc1cc(CN(CCN)C(=O)c2cccs2)ccc1OCc1ccccc1`, the max response is -3.01%.
With `CO[C@H]1[C@@H](O)[C@H](O[C@H]2CC[C@@]3(C)C(CCC4C3CC[C@]35COC6(COC(=O)C6)C3CCC45O)C2)O[C@@H](C)[C@@H]1OC1OC(CO)C(OC2OC(CO)C(O)C(O)C2O)C(O)C1O` (some centres undefined), the max response was -26.8%.
In the case of `O=C1c2ccc(Nc3ccc(F)cc3F)cc2CCc2ccc(OCC(O)CO)cc21` (centres undefined), the max response is 0.902%.
As for `O=S(=O)(c1ccccc1)N(CC(F)(F)F)c1ccc(C(O)(C(F)(F)F)C(F)(F)F)cc1`, the call was inactive.
For the molecule `CCC(C)CNCC(=O)N1CCc2sccc2C1COc1cccc(C)c1` (centres undefined), the max response was 1.97%.
On the same count and under the same terms, with `COc1cc(C(C)C)c(Oc2cnc(N)nc2N)cc1I` the figure was -19.2%.
`Cc1cc(C)cc(-c2cnc3cc(Cl)c(-c4cccc(O)c4)cc3c2OCCCN)c1`: the call was inactive.
In the case of `C=CC(C)(O)CC/C=C(\C)C(=O)OC1C(O)C(CO)OC(OC(=O)C23CCC(C)(C)CC2C2=CCC4C5(C)CCC(OC6OC(COC7OCC(OC(C)=O)C(O)C7OC7OC(COC(C)=O)C(O)C(O)C7OC(C)=O)C(O)C(O)C6OC6OCC(O)C(O)C6O)C(C)(C)C5CCC4(C)C2(C)C(O)C3O)C1OC1OCC(OC2OCC(O)C(OC3OCC(O)C(O)C3O)C2O)C(O)C1O` (centres undefined), the max response was -18.3%.
On to `CCc1cccc(CC)c1-n1c(C=C(C)C)c(C(=O)N2CCNCC2)cc(-c2nc(-c3ccc(C(F)(F)F)cc3)cs2)c1=O`, for which the max response was -5.33%.
For `Cc1nc(Nc2ccc(F)cc2)nc(N2CCc3ccccc3C2C)c1C` (centres undefined), the molecule was called inactive.
In the case of `CCCn1ncc(CN2CCCC(C(=O)c3cccc(OC(C)C)c3)C2)c1C` (centres undefined), the max response is 4.33%.
The same measure, in the same setting: then `Cc1ccc(N2CCN(CCC3NC(=O)c4ccccc43)CC2)cc1C` (centres undefined), with -0.27%; and `COc1ccc(S(=O)(=O)Nc2c(C)cc(C)cc2C)cc1`, with -0.296%.
On to `O=C(NS(=O)(=O)c1ccc(Br)s1)c1ccc(Cl)cc1Cl`, for which the max response was 3.71%.
As for `CC1(C)CC[C@]2(C(=O)O)CC[C@]3(C)C(=CCC4[C@@]5(C)C[C@@H](O)[C@H](O)[C@@](C)(CO)C5CC[C@]43C)[C@@H]2[C@@H]1O` (some centres undefined), the max response was -17.5%.
As to `COc1cc2c(cc1-c1c(C)noc1C)ncc1[nH]c(=O)n(C(C)c3ccccn3)c12` (centres undefined), the molecule was called inactive.
Turning to `CC1(C)CCC(C)(C)c2cc(C#Cc3ccc(C(=O)O)cc3)ccc21`, the max response is -1.18%.
In the case of `Cc1nc2c(C(F)(F)F)cccc2nc1-c1ccc(-c2cccc(S(C)(=O)=O)c2)cc1`, the max response is -0.882%.
With `CC(C)C[C@@H](C(=O)N[C@@H](Cc1ccc(OCc2ccccc2)cc1)C(=O)NC(C)(C)C)N(C)Cc1ccc(C(C)(C)C)cc1`, the molecule was called inactive.
Take `CC1=C(C(=O)OC2CCCCC2)C(c2ccc([N+](=O)[O-])cc2)C2=C(CC(C)(C)CC2=O)N1` (centres undefined): the max response is -9.38%.
With `C[C@@H]1O[C@@H](O[C@H]2[C@H](OC(=O)[C@]34CCC(C)(C)C[C@H]3C3=CCC5[C@@]6(C)C[C@H](O)[C@H](O[C@@H]7O[C@H](C(=O)O)[C@@H](O)[C@H](O)[C@H]7O)[C@@](C)(CO)C6[C@H](O)C[C@@]5(C)[C@]3(C)C[C@H]4O)O[C@@H](CO)[C@@H]2O)[C@H](O)[C@H](O)[C@H]1O[C@@H]1OC[C@@H](O)[C@H](O[C@H]2OC[C@](O)(CO)[C@H]2O)[C@H]1O` (some centres undefined), the max response is -2%.

The values above are taken from PubChem BioAssay (NCATS).
